Rows were chosen to be rich in hits. Some 2.7% of all compounds tested hit in one or more screens of this group.
GLP-1R inv ag – inverse agonists of human GLP-1 receptor. P43220. HEK293 GLP-1R CRE-luciferase, luminescence, 24 h; GLP-1R form is constitutively active. Potency, µM (titrated, usually from 38.3 µM), inactives show top-dose activity change, negative = inhibition, usual class: inhibitors. actives 1.6% (n = 410,000); further: on the % scale 0 is the no-effect control and ±100 the full control effect; nearly all actives have a fitted effect of over 55% in size
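Cells are plated, allowed 12 hours at 37 deg C, then treated with compounds for 24 hr before luciferase detection reagent is added and luminescence is read after 12 min at room temperature. The HEK293 line carries constitutively active GLP-1R with a cAMP-responsive reporter.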
TrxR1 inh – blocks rat thioredoxin reductase 1 | actives 1% (n = 390,000) | O89049 | Potency, µM (doses to about 114 µM), without a hit: at the highest dose activity change, negative = inhibition, actives largely listed as inhibitors | AID 588453 | recombinant rTrxR1, NADPH fluorescence consumption, selenite substrate; further: on the % scale 0 is the no-effect control and ±100 the full control effect; nearly all actives have a fitted effect of over 65% in size
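Rat TrxR1 (90 nM in the dispensed reagent) was pre-reduced with 400 uM NADPH for 5 min at room temperature, then incubated with compound for 15 min. After 400 uM selenite was added, NADPH fluorescence (Ex 340/Em 450 nm) was followed for 8 min.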
mIDH1 inhibitor – human IDH1 R132H inhibition; IDH1-R132H enzyme, NADPH consumption, diaphorase/resazurin fluorescence; Potency, µM (top dose mostly 76.6 µM), without a hit: top-dose activity change, negative = inhibition, actives largely listed as inhibitors; O75874; AID 602179; actives 0.093% (n = 390,000); further: on the % scale 0 is the no-effect control and ±100 the full control effect; nearly all actives have a fitted effect of over 65% in size
Target sequence (O75874 whole entry R132H, stated change not applied): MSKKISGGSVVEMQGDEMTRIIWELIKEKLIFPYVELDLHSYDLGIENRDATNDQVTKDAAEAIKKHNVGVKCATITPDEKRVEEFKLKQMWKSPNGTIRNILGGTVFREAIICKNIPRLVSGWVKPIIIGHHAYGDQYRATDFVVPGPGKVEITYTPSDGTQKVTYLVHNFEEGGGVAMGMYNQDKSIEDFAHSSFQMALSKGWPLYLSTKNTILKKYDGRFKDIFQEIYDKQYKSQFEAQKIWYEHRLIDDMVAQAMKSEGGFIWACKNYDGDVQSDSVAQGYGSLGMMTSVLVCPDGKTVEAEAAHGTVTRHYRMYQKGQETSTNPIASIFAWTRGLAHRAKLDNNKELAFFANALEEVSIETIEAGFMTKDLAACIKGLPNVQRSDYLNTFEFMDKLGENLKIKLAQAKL
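IDH1-R132H (0.5 ug/mL) preincubated 30 min with compound, then NADPH (0.016 mM) and alpha-KG (2 mM) added; 80 min at RT, pH 7.5. Remaining NADPH coupled via diaphorase/resazurin to fluorescence (540/590 nm); concentration-response curves normalized to no-enzyme control.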
GLP1R ag – GLP-1 receptor (human) agonism | HEK293 GLP-1R CRE-luciferase, luminescence, 4-6 h; cells express a hypersensitive GLP-1R form | Potency, µM (doses to about 45.6 µM), without a hit: top-dose activation, hits mostly activators | actives 0.007% (n = 380,000); further: % of control where 0% means no effect
HEK293 tox – cytotoxicity counter-screen for GLP-1 receptor inverse agonists. HEK293 cAMP-luciferase reporter cells, luminescence, 24 h. Potency, µM (series often up to 38.3 µM), for the others: at the top dose activity change, negative = inhibition, hits mostly inhibitors. actives 0.13% (n = 410,000);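 further: loss of luciferase light is scored as toxicity; on the % scale 0 is the no-effect control and ±100 the full control effect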
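A 23 nL compound transfer followed 12 hours of cell culture at 37 deg C; exposure then lasted 24 hr. Luciferase assay detection reagent was dispensed and plates read for luminescence after a 12 min room-temperature wait.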
TrxR1 substrate – substrates of rat thioredoxin reductase 1; O89049; purified TrxR1 substrate turnover, NADPH consumption readout; Potency, µM (doses to about 114 µM), for the others: top-dose activity change, negative = substrate turnover; actives 0.01% (n = 390,000); AID 588456; further: on the % scale 0 is the no-effect control and ±100 the full control effect; nearly all actives have a fitted effect of over 50% in size
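Rat TrxR1, dispensed at 90 nM, was prereduced with 400 uM NADPH (final) for 5 min at ~22 deg C, then incubated with compound 15 min before 400 uM selenite. A first-read NADPH fluorescence drop versus no-compound background flagged substrates.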
Numbers without * were called inactive; ? = inconclusive; nt = no result given; [ ] = dose if it differs, or a comment. The call rests on the fitted dose curve; in most records, active means well fitted curve in the direction sought with a large enough effect; inconclusive means small, poorly fitted or top-dose-only effect, or another doubt; inactive means no such curve, though single readings can be large; an effect the other way counts as inactive or inconclusive. Potency means the concentration at half of the fitted maximal effect.

SMILES	GLP-1R inv ag	TrxR1 inh	mIDH1 inhibitor	GLP1R ag	HEK293 tox	TrxR1 substrate
COc1ccc(-c2nc3cc(NC(=O)c4ccc(C)cc4)ccc3o2)cc1Cl	-25%	14%	14%	nt	4%	18%
CCCCc1ccc(CC(=O)NO)cc1	nt	-5%	nt	nt	nt	-7%
CC(C)(C)c1cc(Cl)ccc1OCCn1ccnc1	?	-11%	-29%	1%	-13%	-14%
CCOC(=O)/C(=C/c1c(C)n(C)c2ccc([N+](=O)[O-])cc12)C(C)=O	?	45µM*	3%	-4%	-15%	-12%
OCCCn1c(CCCNc2nc(-c3cccc(Br)c3)cs2)nc2cc(Cl)c(N3CCCCC3)cc21	10µM*	21%[57.1 µM]	-5%	-10%	3%	8%[57.1 µM]
O=C(c1cnn2c1NC(c1ccco1)CC2C(F)(F)F)N1CCN(c2cccc(Cl)c2)CC1 (configuration not stated)	2.2µM*	-3%	2%	-11%	?	-4%
COc1cccc(C2=C(C(C)=O)Sc3nnc(C4CCCCC4)n3N2C(C)=O)c1	10%	3%[57.1 µM]	?	nt	1%	0%[57.1 µM]
O=C(Nc1ccc(Br)cc1)c1ccc(F)c(S(=O)(=O)N2CCc3ccccc32)c1	4.5µM*	8%[57.1 µM]	-6%	nt	-11%	1%[57.1 µM]
COc1ccccc1NC(=O)Cn1c(=O)n(Cc2cccs2)c(=O)c2cccnc21	10%	14%	0%	nt	9%	2%
COc1cc(C)ccc1OCCSc1nc2ccc(NC(=O)c3ccco3)cc2s1	?	26%	-4%	nt	4%	15%
O=C(Nc1cccc2nsnc12)c1ccc(-c2cccc(Cl)c2)o1	-1%	35µM*	9%	-3%	51%	-8%
O=c1c(Cc2ccccc2)c(O)nc2n1CCS2	7%	-7%	9%	-8%	-13%	-8%
COc1ccc(NC(=S)Nc2ccc3nccnc3c2)cc1	3%	16µM*	2%	1%	148%	-15%
C[C@@H](CO)NC(=O)c1ccc2c3n(nc2c1)-c1ccccc1CO3	3.5µM*	10%[57.1 µM]	-4%	-5%	-50%	26%[57.1 µM]
CC(NCC(O)COc1ccc(Br)cc1)c1ccccc1 (configuration not stated)	?	5%	1%	1%	-14%	-2%
O=C(Nc1ccccc1N1CCCCC1)c1ccc(-c2cccc(Cl)c2)o1	4%	12%[57.1 µM]	-1%	1%	16%	8%[57.1 µM]
CC(C)OC(=O)C(C(=O)OC(C)C)=C1SC=CS1	nt	nt	nt	20%	nt	nt
CCOC(=O)c1c(NC(=O)CSc2nnc(-c3c[nH]c4ccccc34)n2CCOC)sc2c1CCCC2	11µM*	7%[57.1 µM]	4%	-1%	-13%	7%[57.1 µM]
C=CCc1ccccc1OCC(O)CN1CCN(c2ccccc2F)CC1 (configuration not stated)	10µM*	-5%[57.1 µM]	1%	-6%	-19%	6%[57.1 µM]
Cn1ccnc1C(O)c1cc(C(C)(C)C)c(O)c(C(C)(C)C)c1 (configuration not stated)	8%	32µM*	-1%	-3%	2%	1%
Cc1cc(Sc2ncnc(N)c2[N+](=O)[O-])ncn1	?	?	5%	-2%	?	9%[57.1 µM]
Cc1ccc(NC(=O)[C@@H](c2ccccc2)N2Cc3ccccc3C2=O)cc1F	10µM*	-5%	-4%	-4%	-7%	-5%
COc1ccc2nc(Cl)c(C3CC(c4ccco4)=NN3C(=O)CCCC(=O)O)cc2c1 (configuration not stated)	48%	40µM*	-1%	2%	0%	4%
C[C@@H]1CN([C@H](C)CO)S(=O)(=O)c2ccc(Br)cc2O[C@@H]1CN(C)C(=O)Nc1ccc(C(F)(F)F)cc1	?	nt	-8%	-5%	?	nt
CC(C)(C)n1ncc2c(=O)n(Cc3ccc(C(F)(F)F)cc3)cnc21	nt	-18%	nt	nt	nt	-7%
SMILES	GLP-1R inv ag	TrxR1 inh	mIDH1 inhibitor	GLP1R ag	HEK293 tox	TrxR1 substrate
COc1ccc(NC(=O)/C(Cl)=C(/Cl)S(=O)(=O)Cc2ccc(C)cc2)cn1	?	2.2µM*	2%	-40%	?	11%[57.1 µM]
CCc1ccccc1NC(=O)Cn1nc(N2CCN(c3ccccc3OC)CC2)ccc1=O	-24%	8%[57.1 µM]	-8%	nt	-1%	-1%[57.1 µM]
Cc1ccc(OCCn2c(CCNC(=O)C(C)C)nc3ccccc32)cc1	7.9µM*	1%	10%	-3%	-11%	-5%
Cc1ccc(-n2ncc3c(N4CCCCCC4)ncnc32)cc1	?	21%[57.1 µM]	-2%	nt	-1%	4%[57.1 µM]
CCc1ccc(NC(=O)CC2C(=O)OCCN2CC)cc1 (configuration not stated)	3%	6.3µM*	11%	3%	7%	10%[11.4 µM]
O=C(NC(=S)Nc1nc(-c2cccc([N+](=O)[O-])c2)cs1)c1cc(Cl)ccc1Cl	20%	28µM*	-4%	3%	-3%	3%[57.1 µM]
NC(=O)c1c(N)sc2c1CCCC2	3%	50µM*	-6%	13%	3%	4%
O=C(Nc1sc2c(c1C(=O)NCc1ccccc1)CCCC2)c1cc(=O)c2cc(Cl)ccc2o1	7%	25%	9%	nt	21%	8%
CC1=CC(C)C(/C=N/N=C(N)N)C(C)C1 (configuration not stated)	8.9µM*	22%	1%	-1%	11%	5%[57.1 µM]
COc1ccc(C(C)=O)cc1COc1cccc2c1OC(C)(C)C2	?	32µM*	7%	1%	14%	9%
O=C1c2sc3nc4ccccc4n3c2C(=O)N1c1ccccc1Cl	16%	4µM*	5%	5%	6%	-6%
NCCNc1cccc2ccccc12	nt	nt	nt	-2%	nt	nt
O=C(CCN1CCN(c2ccc([N+](=O)[O-])cc2)CC1)c1ccc(Cl)cc1	-10%	7.1µM*	0%	12%	-7%	-9%
COc1ccc(C(=O)/C(Br)=C/C(=O)O)cc1	nt	nt	nt	0%	nt	nt
COc1ccc(CCNC(=O)CSCc2nc(-c3ccc(OC)c(OC)c3)oc2C)cc1OC	24%	9%	0%	nt	5%	6%
COc1ccccc1CNC(=S)NCc1ccc(Cl)cc1	10µM*	-6%	12%	-3%	-28%	-4%
CC(C)(C)NC(=O)C(c1ccc(O)cc1)N(Cc1ccco1)C(=O)CCC(=O)Nc1ccccn1 (configuration not stated)	12%	15%	0%	1%	-11%	6%
O=C1c2ccsc2SCCN1Cc1ccc(Cl)cc1Cl	?	6%[57.1 µM]	5%	-3%	-6%	-8%[57.1 µM]

Screening results deposited in PubChem BioAssay by National Center for Advancing Translational Sciences (NCATS).
